Assay results published in PubChem BioAssay.
Active and inactive are the calls of the source.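 Rule for the calls, unless noted: active = inhibition above 20% together with a positive visual image hit; inconclusive = visual image hit but inhibition not above 20%; inactive = no visual image hit.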

What was measured:
[1] = inhibitors of TNFa-induced NFkB p65 translocation, primary screen, imaging, HUVEC, MLSMR starter and 10KST1 sets (AID 438); settings: HUVEC TNFa-induced p65 nuclear translocation; cell count: measured here: nuclei count (cytotoxicity indicator), at 2.08 µM; inhibition: at 2 µM, stronger effect = higher value, 0% TNFa-plus-vehicle, 100% no-TNFa wells;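 note: compound added about 3h40 before a 20 min TNFalpha stimulation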;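 for inhibition: signal is the nuclear over cytoplasmic p65 intensity ratio per well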
[2] = inhibitors of mutant huntingtin aggregation, primary screen, imaging, exon1htt(103Q)mCFP cells, high-content imaging (AID 483;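 active = visual image review flags a hit and inhibition of aggregation exceeds 20%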;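 note: compound exposure lasted 3 days before fixation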;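 for nuclei count: percent of the per-plate median nuclei count of sample wells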); settings: exon1htt(103Q)mCFP cell line, aggregate imaging, at 2 µM; inhibition of aggregation: stronger effect = higher value; nuclei count: measured here: cell count, toxicity
[3] = inhibitors of E-selectin induction by TNFa, primary screen, imaging, HUVEC, immunofluorescence, MLSMR starter and 10KST1 sets (AID 487;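 active = visually confirmed hit in the image check and inhibition above 20%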;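 for inhibition: signal is fraction of cell area covered by stained E-selectin grains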;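 for nuclei count: 100% = median nuclei count of all wells on the same plate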); settings: HUVEC TNFalpha-induced E-selectin immunofluorescence imaging, at 2 µM; inhibition: stronger effect = higher value; nuclei count: measured here: cell number, toxicity
[4] = target: Voltage-gated potassium channel subunit beta-2 (Rattus norvegicus) (UniProt P62483); assay: KvBeta enzyme negative modulators, primary screen, biochemical, NADPH fluorescence (AID 622;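 active = fluorescence slope higher than the sample average by over 3 SD, cut at about -0.22 in these data, passing the limit was not always enough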;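 note: slope of raw intensity against log time taken from 70 to 1610 s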); settings: recombinant KvBeta, 4-cyanobenzaldehyde reduction, at 10 µM, stronger effect = higher value
Chain of Voltage-gated potassium channel subunit beta-2 (Rattus norvegicus) (P62483 whole entry, looked up): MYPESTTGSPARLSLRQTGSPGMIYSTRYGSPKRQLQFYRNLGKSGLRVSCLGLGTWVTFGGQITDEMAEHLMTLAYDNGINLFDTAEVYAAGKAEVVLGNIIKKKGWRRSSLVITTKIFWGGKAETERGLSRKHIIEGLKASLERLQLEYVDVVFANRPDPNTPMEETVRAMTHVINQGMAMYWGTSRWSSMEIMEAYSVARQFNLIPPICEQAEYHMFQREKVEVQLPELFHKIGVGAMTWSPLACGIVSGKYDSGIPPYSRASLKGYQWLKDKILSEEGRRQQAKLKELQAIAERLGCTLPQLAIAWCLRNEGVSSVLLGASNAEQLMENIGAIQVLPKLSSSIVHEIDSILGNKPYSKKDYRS

[5] = target: Voltage-gated potassium channel subunit beta-2 (Rattus norvegicus) (UniProt P62483); assay: KvBeta positive modulators, primary screen, biochemical, NADPH fluorescence (AID 623;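 active = NADPH fluorescence slope more negative than the mean of all samples by about 3 SD, 99.7% confidence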;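 note: fluorescence intensity change per second fitted from 20 to 320 s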); settings: Recombinant KvBeta, NADPH fluorescence decrease slope, 10 min; at 10 µM; stronger effect = lower value
[6] = target: Alpha-2C adrenergic receptor (Homo sapiens) (UniProt P18825); assay: modulators of alpha2C/GIRK thallium flux, primary screen, cell-based, HEK293 alpha2C/GIRK1/2 (AID 624;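 active = fluorescence slope after compound addition differing from the mean of all screened samples at 99.7% confidence, in either direction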;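 note: slope of fluorescence ratio to pre-addition baseline per second over 15 to 24 s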); settings: thallium flux BTC fluorescence, at 10 µM, actives lie on both sides
Chain of Alpha-2C adrenergic receptor (Homo sapiens) (P18825 whole entry, looked up): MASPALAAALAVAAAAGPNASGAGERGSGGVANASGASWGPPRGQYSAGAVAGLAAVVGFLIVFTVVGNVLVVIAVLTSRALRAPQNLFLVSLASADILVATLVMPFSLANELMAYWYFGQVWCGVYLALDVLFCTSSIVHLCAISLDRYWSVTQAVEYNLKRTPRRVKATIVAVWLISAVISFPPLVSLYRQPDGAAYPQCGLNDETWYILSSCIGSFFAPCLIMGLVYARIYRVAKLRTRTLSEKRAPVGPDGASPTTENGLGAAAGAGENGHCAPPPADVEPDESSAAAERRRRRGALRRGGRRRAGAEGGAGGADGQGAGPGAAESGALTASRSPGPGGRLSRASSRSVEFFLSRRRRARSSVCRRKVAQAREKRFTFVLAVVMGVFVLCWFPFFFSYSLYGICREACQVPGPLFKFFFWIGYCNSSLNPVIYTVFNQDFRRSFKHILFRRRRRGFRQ

[7] = inhibitors of Sendai virus-induced IRF3 signaling, primary screen, TLR/RLR signaling modifier project, cell-based, Sendai virus stimulus, luciferase, 10K MLSCN set (AID 602276;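 active = inhibition at or above 50% at 10 µM; inactive = inhibition below 50%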;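 note: firefly luciferase from ISG56 promoter only with Renilla not read in this screen; 0% = Sendai virus plus DMSO and 100% = medium plus DMSO without virus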); settings: HEK293 RL24 IRF3 luciferase reporter, at 10 µM, stronger effect = higher value
[8] = inhibitors of poly I:C-induced TLR3 signaling, primary screen, cell-based, poly I:C stimulus, luciferase, 10K MLSCN set (AID 602277;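 active = inhibition of the reporter signal at or above 50%; inactive = inhibition below 50%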); settings: HEK293-TLR3 RL24 IRF3 luciferase reporter, at 10 µM, stronger effect = higher value

SMILES	cell count [1]	inhibition [1]	inhibition of aggregation [2]	nuclei count [2] [%]	inhibition [3]	nuclei count [3] [%]	fluorescence slope [4]	NADPH fluorescence slope [5]	slope [6]	inhibition [7]	inhibition [8]
COC(=O)c1ccc(C2C(C#N)=C(N)Oc3cc(C)n(C)c(=O)c32)cc1 (centres undefined)	551	-11.1% (inactive)	0.4% (inactive)	111	-1.7% (inactive)	111	-0.499 (inactive)	-4.1e-05 (inactive)	0.00425 (inactive)	9.77% (inactive)	6% (inactive)
CC1Cc2ccccc2N1C(=O)CSc1nc2ccccc2n1CC(=O)N1CCOCC1 (centres undefined)	468	-0.5% (inactive)	6.9% (inactive)	111	-68.5% (inactive)	110	-0.523 (inactive)	-0.000178 (inactive)	0.00303 (inactive)	15.4% (inactive)	2% (inactive)
COc1ccc(S(=O)(=O)N2CCCC2C(=O)Nc2ccc(O)cc2)cc1 (centres undefined)	601	7.1% (inactive)	-21.9% (inactive)	110	-23.4% (inactive)	111	-0.535 (inactive)	-2e-05 (inactive)	0.00566 (inactive)	1.14% (inactive)	12.2% (inactive)
Cn1c(=O)c2c(-c3ccncc3)c3c(nc2n(C)c1=O)-c1ccccc1C3=O	637	0% (inactive)	-3.3% (inactive)	98.9	-113% (inactive)	136	-0.497 (inactive)	4.5e-05 (inactive)	0.00591 (inactive)	14.2% (inactive)	22.4% (inactive)
O=C(Oc1ccc(Cl)cc1N1C(=O)CCC1=O)c1ccco1	331	-4.2% (inactive)	-31.4% (inactive)	114	-182% (inactive)	134	-0.463 (inactive)	-1.4e-05 (inactive)	0.00607 (inactive)	7.34% (inactive)	31.5% (inactive)
COc1ccc(N(CC(=O)Nc2ccc3c(c2)OCCO3)S(=O)(=O)c2cccnc2)cc1	515	-3.3% (inactive)	13.1% (inactive)	117	-36.8% (inactive)	122	-0.608 (inactive)	-7e-05 (inactive)	0.00783 (inactive)	-5.76% (inactive)	17.1% (inactive)
Cn1cc(Cl)c(C(=O)N(Cc2ccccc2)c2ccccn2)n1	623	8.3% (inactive)	-6.5% (inactive)	102	-5.2% (inactive)	117	-0.584 (inactive)	-3.1e-06 (inactive)	0.00695 (inactive)	-18.3% (inactive)	0.52% (inactive)
O=C(NCCc1ccccc1)C1CCCN(S(=O)(=O)c2cccs2)C1 (centres undefined)	901	6.9% (inactive)	-17.3% (inactive)	111	-27.2% (inactive)	115	-0.571 (inactive)	-2.3e-05 (inactive)	0.00585 (inactive)	10.2% (inactive)	23.9% (inactive)
CN1C(=O)C(O)(CC(=O)c2ccccc2O)c2cc(Br)ccc21 (centres undefined)	608	3.4% (inactive)	-2.8% (inactive)	63.4	-59.3% (inactive)	124	-0.439 (inactive)	-6e-05 (inactive)	0.00404 (inactive)	7.07% (inactive)	55.8% (active)
Cn1c(CN2CCOCC2)nnc1SCC(=O)NCCc1ccccc1	444	-1% (inactive)	0.2% (inactive)	118	-161% (inactive)	210	-0.613 (inactive)	6.8e-06 (inactive)	0.00528 (inactive)	-8.38% (inactive)	-42.9% (inactive)
COc1ccccc1N1CCN(S(=O)(=O)CC23CCC(CC2=O)C3(C)C)CC1 (centres undefined)	522	-8.1% (inactive)	20.7% (inactive)	103	-64.4% (inactive)	157	-0.452 (inactive)	-3.6e-05 (inactive)	0.00394 (inactive)	9.34% (inactive)	25.6% (inactive)
CC(C)(C)n1nnnc1CN(Cc1ccco1)Cc1cc2cc3c(cc2[nH]c1=O)OCO3	667	13.3% (inactive)	-11.2% (inactive)	108	-53.9% (inactive)	130	-0.401 (inactive)	-5.7e-05 (inactive)	0.00513 (inactive)	15.5% (inactive)	16% (inactive)
c1ccc2c(c1)nc(-c1ccncc1)n1nnnc21	517	-8.5% (inactive)	8.6% (inactive)	104	-111% (inactive)	179	-0.359 (inactive)	-1.7e-05 (inactive)	0.00824 (inactive)	7.9% (inactive)	0.706% (inactive)
O=C(Cn1c(NCCO)nc2ccccc21)c1ccccc1	513	4.9% (inactive)	18.2% (inactive)	106	-58.5% (inactive)	115	-0.58 (inactive)	-1.8e-05 (inactive)	0.00599 (inactive)	9.81% (inactive)	29.4% (inactive)
